Results reported in PubChem BioAssay AID1159580 (chemical genetic matrix, 2015).
Among all 5,500 compounds or so, about 2,000 (36%) were called active. Not shown: some 18% with an inconclusive outcome. No stated cut-off is given here; in the data, active means normalized growth mostly below about 0.91 (no sharp cut-off); inconclusive means no clear call, values can overlap the other calls; inactive means mostly above about 0.92. The list shows a part of the results.

Test: chemical genetic growth profiling, strain panel (AID 1159580);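 further: tested at 20 µM; growth read once vehicle control cultures reached saturation at 30 °C; 1 = growth at the plate median or of vehicle wells; lower values mean less growth of the strain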
Conditions: growth OD

Measured: normalized growth

c1ccc(CC2=NCCN2)cc1
active: S. cerevisiae deletion strains, locus YKL009W, strain mrt4, active compounds read low 0.695 | S. cerevisiae deletion strains, locus YKL068W, active compounds read low 0.837 | S. cerevisiae deletion strains, locus YKL085W, strain MDH1 (second series), active compounds read low 0.836 | S. cerevisiae deletion strains, locus YKL085W, strain MDH1, active compounds read low 0.836 | S. cerevisiae deletion strains, locus YLR102C, strain apc9, active compounds read low 0.897 | S. cerevisiae deletion strains, locus YML124C, strain tub3, active compounds read low 0.904 | S. cerevisiae deletion strains, locus YMR078C, strain ctf18, active compounds read low 0.907 | S. cerevisiae deletion strains, locus YNL250W, strain rad50, active compounds read low 0.822 | S. cerevisiae deletion strains, locus YNL271C, strain bni1, active compounds read low 0.837 | S. cerevisiae deletion strains, locus YNL298W, strain CLA4, active compounds read low 0.79 | S. cerevisiae deletion strains, locus YNL307C, strain MCK1, active compounds read low 0.877 | S. cerevisiae deletion strains, locus YNR052C, strain pop2, active compounds read low 0.911 | S. cerevisiae deletion strains, locus YOL147C, strain pex11, active compounds read low 0.915 | S. cerevisiae deletion strains, locus YOR144C, strain elg1, active compounds read low 0.917 | S. cerevisiae deletion strains, locus YOR316C, strain cot1, active compounds read low 0.919 | S. cerevisiae deletion strains, locus YPR119W, strain clb2, active compounds read low 0.896 | S. cerevisiae deletion strains, locus YPR141C, strain kar3, active compounds read low 0.767 | S. cerevisiae deletion strains, locus YPR163C, strain tif3, active compounds read low 0.885 | S. cerevisiae deletion strains, locus YPR167C, strain met16, active compounds read low 0.906
inactive: S. cerevisiae deletion strains, locus YJR075W, strain HOC1, active compounds read low 1 | S. cerevisiae deletion strains, locus YKL160W, strain elf1, active compounds read low 1.03 | S. cerevisiae deletion strains, locus YKL190W, strain CNB1, active compounds read low 0.998 | S. cerevisiae deletion strains, locus YKR001C, strain vps1, active compounds read low 0.913 | S. cerevisiae deletion strains, locus YKR026C, strain gcn3, active compounds read low 1.03 | S. cerevisiae deletion strains, locus YKR091W, strain srl3, active compounds read low 1.01 | S. cerevisiae deletion strains, locus YLL001W, strain dnm1, active compounds read low 1.01 | S. cerevisiae deletion strains, locus YLL026W, active compounds read low 1.02 | S. cerevisiae deletion strains, locus YLL041C, strain sdh2, active compounds read low 1.01 | S. cerevisiae deletion strains, locus YLR027C, strain aat2, active compounds read low 1.02 | S. cerevisiae deletion strains, locus YLR039C, strain RIC1, active compounds read low 0.931 | S. cerevisiae deletion strains, locus YLR058C, strain SHM2, active compounds read low 0.984 | S. cerevisiae deletion strains, locus YLR113W, strain HOG1, active compounds read low 0.957 | S. cerevisiae deletion strains, locus YLR221C, strain rsa3, active compounds read low 0.997 | S. cerevisiae deletion strains, locus YLR258W, strain gsy2, active compounds read low 1.01 | S. cerevisiae deletion strains, locus YLR262C, strain YPT6 (second series), active compounds read low 1.03 | S. cerevisiae deletion strains, locus YLR262C, strain YPT6, active compounds read low 0.927 | S. cerevisiae deletion strains, locus YLR268W, strain sec22, active compounds read low 0.905 | S. cerevisiae deletion strains, locus YLR320W, strain mms22, active compounds read low 0.989 | S. cerevisiae deletion strains, locus YLR330W, strain CHS5, active compounds read low 0.97 | S. cerevisiae deletion strains, locus YLR342W, strain FKS1 (second series), active compounds read low 1.01 | S. cerevisiae deletion strains, locus YLR342W, strain FKS1, active compounds read low 1.03 | S. cerevisiae deletion strains, locus YLR357W, strain rsc2, active compounds read low 1.03 | S. cerevisiae deletion strains, locus YLR370C, strain arc18, active compounds read low 1.01 | S. cerevisiae deletion strains, locus YLR371W, strain rom2, active compounds read low 0.909 | S. cerevisiae deletion strains, locus YLR384C, strain iki3, active compounds read low 1.03 | S. cerevisiae deletion strains, locus YLR418C, strain cdc73, active compounds read low 1.01 | S. cerevisiae deletion strains, locus YML016C, strain PPZ1, active compounds read low 1.01 | S. cerevisiae deletion strains, locus YML032C, strain rad52, active compounds read low 0.915 | S. cerevisiae deletion strains, locus YML120C, strain ndi1, active compounds read low 1.01 | S. cerevisiae deletion strains, locus YMR058W, strain fet3, active compounds read low 1.03 | S. cerevisiae deletion strains, locus YMR125W, strain sto1, active compounds read low 1.01 | S. cerevisiae deletion strains, locus YMR129W, active compounds read low 1.02 | S. cerevisiae deletion strains, locus YMR205C, strain PFK2, active compounds read low 1 | S. cerevisiae deletion strains, locus YMR223W, strain ubp8, active compounds read low 0.916 | S. cerevisiae deletion strains, locus YMR231W, strain pep5, active compounds read low 1.01 | S. cerevisiae deletion strains, locus YMR263W, strain SAP30, active compounds read low 0.978 | S. cerevisiae deletion strains, locus YMR307W, strain GAS1, active compounds read low 1.03 | S. cerevisiae deletion strains, locus YNL067W, strain RPL9B, active compounds read low 0.957 | S. cerevisiae deletion strains, locus YNL071W, strain lat1, active compounds read low 1.03 | S. cerevisiae deletion strains, locus YNL128W, strain TEP1, active compounds read low 1.01 | S. cerevisiae deletion strains, locus YNL153C, strain GIM3, active compounds read low 0.987 | S. cerevisiae deletion strains, locus YNL183C, strain NPR1, active compounds read low 0.943 | S. cerevisiae deletion strains, locus YNL209W, strain ssb2, active compounds read low 1.02 | S. cerevisiae deletion strains, locus YNL233W, strain BNI4, active compounds read low 0.98 | S. cerevisiae deletion strains, locus YNL248C, strain rpa49, active compounds read low 1.05 | S. cerevisiae deletion strains, locus YNL322C, strain KRE1 (second series), active compounds read low 1.01 | S. cerevisiae deletion strains, locus YNL322C, strain KRE1, active compounds read low 0.987 | S. cerevisiae deletion strains, locus YNR049C, strain mso1, active compounds read low 0.996 | S. cerevisiae deletion strains, locus YOL006C, strain TOP1, active compounds read low 1.09 | S. cerevisiae deletion strains, locus YOL012C, strain htz1 1.4 | S. cerevisiae deletion strains, locus YOR001W, strain rrp6, active compounds read low 1 | S. cerevisiae deletion strains, locus YOR061W, strain CKA2, active compounds read low 0.986 | S. cerevisiae deletion strains, locus YOR069W, strain VPS5, active compounds read low 0.968 | S. cerevisiae deletion strains, locus YOR070C, strain gyp1, active compounds read low 0.998 | S. cerevisiae deletion strains, locus YOR080W, strain dia2, active compounds read low 1.02 | S. cerevisiae deletion strains, locus YOR083W, strain WHI5, active compounds read low 0.976 | S. cerevisiae deletion strains, locus YOR106W, strain vam3, active compounds read low 1.03 | S. cerevisiae deletion strains, locus YOR136W, strain idh2, active compounds read low 0.937 | S. cerevisiae deletion strains, locus YOR184W, strain ser1, active compounds read low 0.899 | S. cerevisiae deletion strains, locus YOR231W, strain MKK1, active compounds read low 0.976 | S. cerevisiae deletion strains, locus YOR265W, strain rbl2, active compounds read low 0.99 | S. cerevisiae deletion strains, locus YOR270C, strain vph1, active compounds read low 1.11 | S. cerevisiae deletion strains, locus YOR290C, strain snf2, active compounds read low 1 | S. cerevisiae deletion strains, locus YPL051W, strain arl3, active compounds read low 0.989 | S. cerevisiae deletion strains, locus YPL055C, strain LGE1, active compounds read low 0.995 | S. cerevisiae deletion strains, locus YPL078C, strain atp4, active compounds read low 1.04 | S. cerevisiae deletion strains, locus YPL106C, strain sse1, active compounds read low 1.02 | S. cerevisiae deletion strains, locus YPL240C, strain hsp82, active compounds read low 1.02 | S. cerevisiae deletion strains, locus YPL241C, strain CIN2, active compounds read low 0.99 | S. cerevisiae deletion strains, locus YPL256C, strain CLN2, active compounds read low 0.941 | S. cerevisiae deletion strains, strain wtn01, active compounds read low 0.917 | S. cerevisiae strains, strain wild type, active compounds read low 1
